Screening results: PubChem BioAssay, Broad Institute
The list is not random: actives were taken first. Their share in the collection is about 4.1%.
HIV Env fusion – HIV envelope-mediated fusion inhibition | HeLa-JRFL Env/CEM21 cell fusion, luciferase | inhibition, % at 12.3 µM | actives 1.1% (n = 360,000);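 active = mean replicate inhibition score of at least 50 and every replicate individually at or above 50; inconclusive = only one of the two criteria met; inactive = mean below 50 and not all replicates reaching 50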;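 note: 0% = plate neutral controls and 100% = maraviroc near 300 nM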
CASP6 VEID inh – blocks human caspase-6 cleavage activity; P55212; purified caspase-6, Z-VEID-R110 cleavage fluorescence; inhibition, % at 12.5 µM; actives 0.53% (n = 350,000); AID 686996;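 active = mean inhibition across replicates at least about 35%, with every replicate also reaching that limit, limit read from the data; inconclusive = only one of the two criteria met; inactive = neither criterion met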;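 note: 0% = median of neutral control wells and 100% = no fluorescence left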
Target sequence (P55212 24-179 limits assumed): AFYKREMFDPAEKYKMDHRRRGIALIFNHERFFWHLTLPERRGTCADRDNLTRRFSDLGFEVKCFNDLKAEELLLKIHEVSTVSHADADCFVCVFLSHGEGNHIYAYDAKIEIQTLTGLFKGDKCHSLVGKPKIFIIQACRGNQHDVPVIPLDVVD
Target sequence (P55212 194-293 limits assumed): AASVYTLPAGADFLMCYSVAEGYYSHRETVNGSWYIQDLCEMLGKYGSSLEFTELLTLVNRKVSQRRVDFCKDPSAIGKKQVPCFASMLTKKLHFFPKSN
NSD2 inh – NSD2 (human) methyltransferase inhibition. O96028. NSD2 peptide methylation, AlphaScreen, 120 min. inhibition, % at 12.5 µM. actives 0.54% (n = 310,000). AID 743445; in the data active = inhibition above about 50%
CFTR F508del cor – CFTR F508del correction in bronchial cells | CFBE cells, YFP halide quenching; stimulated with forskolin plus potentiator P3; % fluorescence drop versus neutral controls | activity (quench increase), % at 7.58 µM | actives 0.36% (n = 350,000);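 active = mean added fluorescence quench of at least 8% versus neutral control, with both replicates also reaching 8%; inconclusive = only one of the mean or replicate conditions met; inactive = mean below 8% and not both replicates reaching 8%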;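 note: cells transiently co-express mutant CFTR-F508del with the halide-sensitive YFP; corrector assay measuring rescue of mutant channel to the surface after 24 h compound exposure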
PglD inh – blocks C. jejuni PglD acetyltransferase activity; purified PglD enzyme, DTNB colorimetric CoA detection; inhibition, % at 12.5 µM; actives 0.098% (n = 360,000); AID 602405; in the data active = inhibition above about 16%, passing the limit was not always enough; inconclusive = no clear call, values can overlap the other calls
ALR H2O2 inh – blocks human ALR sulfhydryl oxidase activity. purified ALR, DTT oxidation, H2O2 HRP-luminol luminescence. P55789. inhibition, % (concentration not given with the values). AID 485317. actives 3.8% (n = 290,000);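 active = mean replicate inhibition above about 79%, with every replicate also reaching it, limit read from the data; inconclusive = only one of the two criteria met; inactive = mean below limit and not every replicate reaching it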
Target sequence (P55789 whole entry, looked up): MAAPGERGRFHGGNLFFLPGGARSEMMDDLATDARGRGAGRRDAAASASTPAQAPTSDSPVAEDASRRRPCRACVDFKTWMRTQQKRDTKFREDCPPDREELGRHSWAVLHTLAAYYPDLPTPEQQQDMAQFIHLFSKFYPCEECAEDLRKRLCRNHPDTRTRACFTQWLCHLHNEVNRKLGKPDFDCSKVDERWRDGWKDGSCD
Starred values were filed as active, the others as inactive; [ ] = another dose, or the depositor's remark.

Results for Cc1cccc(OCC(=O)NCc2nc(-c3ccccc3)no2)c1 ?
HIV Env fusion: -3.1; CASP6 VEID inh: 1.0; NSD2 inh: -3.4; CFTR F508del cor: -2.6; PglD inh: 1.2; ALR H2O2 inh: 6.9

What do the screens show for `CCC(=O)N1CC2(CCN(Cc3ccc(Cl)cc3)CC2)c2c([nH]c3cc(OC)ccc23)[C@H]1CO`?
CFTR F508del cor: 9.8*

How did CC(=O)N[C@@H]1CC[C@@H](CCNC(=O)C2CCCCC2)O[C@@H]1CO do in these assays?
CASP6 VEID inh: -0.2; CFTR F508del cor: 0.9

What do the screens show for `CN1/C(=C/c2cccc[n+]2CCO)Sc2ccccc21`?
HIV Env fusion: -189.5; CASP6 VEID inh: -0.6; NSD2 inh: 9.9; CFTR F508del cor: 1.2; PglD inh: -8.0; ALR H2O2 inh: 7.0

How did O=C(Nc1ccc2c(c1)OCO2)N[C@@H]1CC[C@@H](CCNC(=O)C2CCC2)O[C@H]1CO do in these assays?
HIV Env fusion: -8.4[16.7 µM]; CASP6 VEID inh: 0.2; CFTR F508del cor: -0.6; PglD inh: 1.3

How did C[C@@H]1CN([C@@H](C)CO)C(=O)c2cc(-c3ccc(F)cc3)cnc2O[C@@H]1CN(C)C(=O)CN(C)C do in these assays?
HIV Env fusion: -9.9[16.7 µM]; CASP6 VEID inh: -1.2; CFTR F508del cor: 0.2; PglD inh: -1.1

Results for CC(=O)NCc1ccc(C(=O)COC(=O)c2ccc(C#N)cc2)o1 ?
NSD2 inh: 3.7

Results for CC(C)[C@H]1COCc2cn(nn2)CC[C@H](Cc2ccccc2)C(=O)N1 ?
HIV Env fusion: -3.6[16.7 µM]; CASP6 VEID inh: 4.4

How did OCCCN=C1CCCc2c1[nH]c1ccc(Cl)cc21 do in these assays?
HIV Env fusion: 57.3*; CASP6 VEID inh: -3.9; NSD2 inh: 1.1; CFTR F508del cor: -0.3; ALR H2O2 inh: -5.8

What do the screens show for `OCCNCC(O)CN1c2ccccc2Sc2ccccc21` (stereo unspecified)?
HIV Env fusion: -2.3; CASP6 VEID inh: -3.6; NSD2 inh: 11.3; CFTR F508del cor: 5.0; PglD inh: -1.7; ALR H2O2 inh: 99.2*

What do the screens show for `COC(=O)c1ccc2nc(-c3cccc(N)c3)cn2c1`?
HIV Env fusion: 15.3; CASP6 VEID inh: -0.9; NSD2 inh: 8.8; CFTR F508del cor: -2.1; PglD inh: -4.8; ALR H2O2 inh: 99.2*

How did O=C(O)c1ccccc1-c1ccccc1C(=O)Nc1ccc2c(c1)CCC2 do in these assays?
HIV Env fusion: 4.3; CASP6 VEID inh: 3.0; NSD2 inh: -0.7; CFTR F508del cor: -1.5; PglD inh: 1.2; ALR H2O2 inh: 26.2

Results for O=C(NCc1ccc(F)cc1)[C@@H]1[C@@H](CO)[C@@H]2Cn3c(ccc(C4=CCCCC4)c3=O)[C@H]1N2 ?
HIV Env fusion: 4.5[16.7 µM]; CASP6 VEID inh: 0.0; PglD inh: 2.2

How did COc1ccccc1C(=O)Nc1nc2ccccc2s1 do in these assays?
HIV Env fusion: 79.1*; CASP6 VEID inh: -0.6; CFTR F508del cor: 0.9; PglD inh: -0.5; ALR H2O2 inh: -2.3

What do the screens show for `N#CC1=C(N)SC2(CCCCC2)SC1c1ccccc1` (stereo unspecified)?
NSD2 inh: 3.0; PglD inh: -1.1; ALR H2O2 inh: 93.6*

How did O=C(c1cc(O)c(O)c([N+](=O)[O-])c1)c1ccccc1F do in these assays?
HIV Env fusion: 9.1; CASP6 VEID inh: 31.2; CFTR F508del cor: 2.1; PglD inh: 1.9; ALR H2O2 inh: 97.5*

Results for [N-]=[N+]=NCc1ccccc1C[C@]1(C(=O)N2CCCCC2)COC(c2ccc(OCCCO)cc2)=N1 ?
HIV Env fusion: 6.5[16.7 µM]; CASP6 VEID inh: 7.5; CFTR F508del cor: -2.0; PglD inh: 1.2

Results for C=CCNC(=O)[C@@H]1[C@H]2C(=O)O[C@H](c3ccccc3)[C@H](c3ccccc3)N2[C@H](c2ccc(OCCO)cc2)[C@@]12C(=O)Nc1ccc(C#CCCO)cc12 ?
HIV Env fusion: -51.6[16.7 µM]; CASP6 VEID inh: -0.1; CFTR F508del cor: -1.0

Results for CC1CCC(C(C)C)C(OC(=O)Cn2c(-c3ccccc3)[n+](C)c3ccccc32)C1 (stereo unspecified) ?
HIV Env fusion: 69.0*; CASP6 VEID inh: 0.7; NSD2 inh: 2.7; CFTR F508del cor: -5.8; PglD inh: 2.0; ALR H2O2 inh: 2.8

Results for Cc1ccc(N2CCN(CC(O)COc3ccccc3)CC2)cc1 (stereo unspecified) ?
HIV Env fusion: 2.0; CASP6 VEID inh: -3.6; NSD2 inh: 2.0; CFTR F508del cor: 0.5; PglD inh: 0.2; ALR H2O2 inh: 95.0*

Results for CCn1c(N)c(C(=O)NC2CCCCC2)sc1=S ?
HIV Env fusion: -56.2; NSD2 inh: 23.4; PglD inh: 0.5; ALR H2O2 inh: 98.2*

What do the screens show for `C[C@H]1Cn2cnc(C(=O)N3CCN(c4ccccc4)CC3)c2C(=O)N1`?
HIV Env fusion: 87.6*; CASP6 VEID inh: -6.8; CFTR F508del cor: 1.9

What do the screens show for `CC(C)Oc1ccc(C(CCNCc2ccc(O)cc2)c2ccccc2)cc1` (stereo unspecified)?
HIV Env fusion: 16.6; CASP6 VEID inh: -1.0; NSD2 inh: 17.9; CFTR F508del cor: 1.6; PglD inh: -3.8; ALR H2O2 inh: -15.7

How did O=C(N/N=C\c1ccc2c(c1)OCO2)c1cncc(Br)c1 do in these assays?
HIV Env fusion: -16.1; CASP6 VEID inh: 3.7; NSD2 inh: -2.3; CFTR F508del cor: 2.1; PglD inh: -4.3; ALR H2O2 inh: 1.4

What do the screens show for `O=C(NC1CCCC1)C(c1ccccc1)n1c(Cc2cc(F)cc(F)c2)nc2ccccc21` (stereo unspecified)?
HIV Env fusion: 70.9*; CASP6 VEID inh: -1.2; CFTR F508del cor: 1.7

What do the screens show for `Cc1ccc(S(=O)(=O)Nc2ccc3c(c2)C(=O)N([C@H](C)CO)C[C@@H](C)[C@H](CN(C)C(=O)C2CCCCC2)OCCCC[C@@H](C)O3)cc1`?
HIV Env fusion: 23.3[16.7 µM]; CASP6 VEID inh: 1.1; CFTR F508del cor: 0.6; PglD inh: 1.8

Results for CNC(=O)C[C@@H]1CC[C@H]2[C@@H](COc3ccc(NC(=O)C4CC4)cc3C(=O)N2C)O1 ?
HIV Env fusion: 4.6[16.7 µM]; CFTR F508del cor: -0.2; PglD inh: 2.8

How did O=C(/C=C/c1ccc(F)cc1)N1CCc2ccccc2C1 do in these assays?
HIV Env fusion: -64.6; CASP6 VEID inh: 6.4; NSD2 inh: 0.7; CFTR F508del cor: 4.4; PglD inh: -2.0

How did Cc1cccc(Nc2nc(N)nc(-c3oc4ccccc4c3C)n2)c1 do in these assays?
HIV Env fusion: 33.1; CASP6 VEID inh: -7.4; NSD2 inh: -1.3; CFTR F508del cor: 12.3*; PglD inh: 5.9; ALR H2O2 inh: 0.1

How did CCOC(=O)c1c(C)[nH]c(C(=O)N/N=C/c2cc([N+](=O)[O-])ccc2O)c1C do in these assays?
HIV Env fusion: -10.2; CASP6 VEID inh: 3.7; NSD2 inh: 14.7; CFTR F508del cor: 0.3; PglD inh: -2.4; ALR H2O2 inh: -4.7

What do the screens show for `COc1ccc(NC(=O)N(C)C[C@@H]2Oc3ccc(NC(=O)CCN4CCOCC4)cc3C(=O)N([C@H](C)CO)C[C@H]2C)cc1`?
HIV Env fusion: -11.3[16.7 µM]; CASP6 VEID inh: 26.7; CFTR F508del cor: -1.8; PglD inh: 1.8
